Reference: the supplement of paper PMC6555819

The sequences below were run on LXRb homodimer (NR concentration 270 nM) (assay: PBM binding z-score (relative to random genomic background probes); higher = stronger binding; sequences stand for … in GC…GCGATTGACAGCGTAGAATGAAGG).
Outline: (§1)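 Binding z-scores were set against random background probes. The data came from custom Agilent 4×180K protein-binding microarrays carrying double-stranded probes with 34-nt variable regions, incubated 1 h with ligand-free nuclear receptor dimers. Partner-specific antibodies detected binding, and scanned fluorescence was regression-normalized.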
TCAGAGAGGTGAAGGTAACTCAGGTACGCAGTCG gave a PBM binding z-score of -0.432. GGTAGTTGGTCAGTAAAAGGTCACACACCGGTCG gave a PBM binding z-score of 1.47. GTACCAAGGTGAATAGTTCGTTGATGAGTAGGCG gave a PBM binding z-score of -0.29. TCTATTAGTTGAATAGGGCAACCGAAACAGCGGA showed a PBM binding z-score of 0.0451. Work on CAAACTAGGTCACAGAGCTCAAAGTCCGTGCGTA yielded a PBM binding z-score of 0.231. Sequence ATCTCTTGGTAACAAGTTCAGTGAAAGAGAGGAC has a PBM binding z-score of 0.787. Work on TCAGACAGGTCAAGGTAACTCAGGTACGCAGTCG yielded a PBM binding z-score of 0.435. Work on TCGAGTAGGTTAGTCGGGGCGTTCAGCCAACATA yielded a PBM binding z-score of -1.19. In the case of TCTGCTAGGTCAGTTGGTCAGCTCACGAGCTGCC, the PBM binding z-score is reported as 0.255. AGAACGAGGGCACGCTGAGTTGATTGCAGAGTAG was tested, and the PBM binding z-score was -1.35. With AGAACGAGGGCACGCTGAGTAGATAGCAGAGTAG the PBM binding z-score was -0.892. Work on ATATGTAGGTTACATCCGGGTCATTCCGGCTATG yielded a PBM binding z-score of 0.955. AGAACGCGGGCACGCTGAGTTGATAGCAGAGTAG was tested, and the PBM binding z-score was -1.1. TCTTGTAGATCAATAGAGGCTAAGAAAGTGCGCT gave a PBM binding z-score of -0.421. Work on CCTAGCAGGCCAATCTGGGTCACTGAAGGCTTGA yielded a PBM binding z-score of -1.38. CCTTACGGGTCACGAGGTTACAGCACGACGAGCG was tested, and the PBM binding z-score was 0.337. For TCTTGTAGATCAGCAGGTGAAGAAAGCTGGCCAA, the PBM binding z-score was -0.698. With ACTATTAGCTGACTTAGGGCAACCGATACGACGC the PBM binding z-score was 0.546. AGAACGAGGGCAATGAGTTGATCGCACGGGTGGC showed a PBM binding z-score of -0.58. TTACCAAGGTGAAGGTCGTCGATCCCTCTGTAGA showed a PBM binding z-score of -0.788. CTCGAAAGGTCGGTTGAGGTGAATATACGGATAA gave a PBM binding z-score of 0.0541. CGTCCAAGGTCAAGGCTAGGTCAGTGAAAGCATT gave a PBM binding z-score of -0.26. Work on ACTAGCAGGCAAAGGGTCACTCAAGATTAGTCCG yielded a PBM binding z-score of -0.218. TCTTGTAGAACAAAGGTTAAGAAAGCCGAAGCCT gave a PBM binding z-score of -0.155. For TAACCTAGGTCATGGGCCAGTATACCACGCGAAC, the PBM binding z-score was 0.868. Sequence CTACCAAGGTGAACAAGGTCGTTGCTTACTATTC has a PBM binding z-score of -0.314. TGTGCTAGGTCAGTTGGTCAGCTAACGAGCTGCC showed a PBM binding z-score of 0.565. For TCTGGTTGGTCACGGAGGTCACACACGACGGGTA, the PBM binding z-score was 1.47. For AGTCAAAGTTCATCTAGGTGACGTAAGATATGCT, the PBM binding z-score was 1.52. Sequence GCTCTTAGTTGAAAGGGCAACCGAATGATTCTCG has a PBM binding z-score of -0.185. For CGTCCAAGGTCAGGGTCAGTGAAAGAGACTCGAA, the PBM binding z-score was 0.128. With TCATATAGCTAAAGGTGAAAGTCGAACGATATGA the PBM binding z-score was -0.321. AGAATGAGGTTACCAAAGATCAGGTAAACGCTTG gave a PBM binding z-score of -0.454. GCTGCTAGGTCAACTGATGGTTAGCTAAAGCTCG gave a PBM binding z-score of 0.22. In the case of TCGAGTAGGTTACTCGGGGCATTCAGCCAACATA, the PBM binding z-score is reported as -0.722. AGAAGGAGGGCACGCTGAGTTGATAGCAGAGTAG gave a PBM binding z-score of 0.0256. GCATATAGGTAATACATGGTGAAAGTCCGATTGT was tested, and the PBM binding z-score was -0.173. Work on GCTATTAGTTGAAAAGGCAACCGAATGATTCTCG yielded a PBM binding z-score of -0.383. With CAAACTAGGTCAAGGTCAACGTCGGTTTGTGCCA the PBM binding z-score was 0.922. For GCTTGTAAATCAAGGTTAAGAAAGACTAAGCTAA, the PBM binding z-score was -0.355.

What follows are sequences tested on PPARa:RXRa (NR concentration 270 nM, RXRa partner concentration 90 nM) in the same assay as above.
Outline: as §1
In the case of TCAGAGAGGTGAAGGTAACTCAGGTACGCAGTCG, the PBM binding z-score is reported as 2.27. GGTAGTTGGTCAGTAAAAGGTCACACACCGGTCG showed a PBM binding z-score of 4.34. With GTACCAAGGTGAATAGTTCGTTGATGAGTAGGCG the PBM binding z-score was 1.24. For TCTATTAGTTGAATAGGGCAACCGAAACAGCGGA, the PBM binding z-score was 1.16. CAAACTAGGTCACAGAGCTCAAAGTCCGTGCGTA was tested, and the PBM binding z-score was 5.45. Sequence ATCTCTTGGTAACAAGTTCAGTGAAAGAGAGGAC has a PBM binding z-score of 0.547. Sequence TCAGACAGGTCAAGGTAACTCAGGTACGCAGTCG has a PBM binding z-score of 4.62. Sequence TCGAGTAGGTTAGTCGGGGCGTTCAGCCAACATA has a PBM binding z-score of 0.148. In the case of TCTGCTAGGTCAGTTGGTCAGCTCACGAGCTGCC, the PBM binding z-score is reported as 1.53. In the case of AGAACGAGGGCACGCTGAGTTGATTGCAGAGTAG, the PBM binding z-score is reported as 1.94. With AGAACGAGGGCACGCTGAGTAGATAGCAGAGTAG the PBM binding z-score was 2.15. Sequence ATATGTAGGTTACATCCGGGTCATTCCGGCTATG has a PBM binding z-score of 4.37. For AGAACGCGGGCACGCTGAGTTGATAGCAGAGTAG, the PBM binding z-score was -0.532. TCTTGTAGATCAATAGAGGCTAAGAAAGTGCGCT showed a PBM binding z-score of 0.411. CCTAGCAGGCCAATCTGGGTCACTGAAGGCTTGA gave a PBM binding z-score of 3.01. In the case of CCTTACGGGTCACGAGGTTACAGCACGACGAGCG, the PBM binding z-score is reported as 6.14. TCTTGTAGATCAGCAGGTGAAGAAAGCTGGCCAA gave a PBM binding z-score of 0.51. ACTATTAGCTGACTTAGGGCAACCGATACGACGC showed a PBM binding z-score of -0.0754. AGAACGAGGGCAATGAGTTGATCGCACGGGTGGC gave a PBM binding z-score of 1.33. TTACCAAGGTGAAGGTCGTCGATCCCTCTGTAGA showed a PBM binding z-score of 2.6. With CTCGAAAGGTCGGTTGAGGTGAATATACGGATAA the PBM binding z-score was 3.15. For CGTCCAAGGTCAAGGCTAGGTCAGTGAAAGCATT, the PBM binding z-score was 5.33. ACTAGCAGGCAAAGGGTCACTCAAGATTAGTCCG gave a PBM binding z-score of 4.2. TCTTGTAGAACAAAGGTTAAGAAAGCCGAAGCCT gave a PBM binding z-score of 4.32. TAACCTAGGTCATGGGCCAGTATACCACGCGAAC gave a PBM binding z-score of 4.78. CTACCAAGGTGAACAAGGTCGTTGCTTACTATTC was tested, and the PBM binding z-score was 2.55. TGTGCTAGGTCAGTTGGTCAGCTAACGAGCTGCC showed a PBM binding z-score of 1.23. TCTGGTTGGTCACGGAGGTCACACACGACGGGTA was tested, and the PBM binding z-score was 3.99. In the case of AGTCAAAGTTCATCTAGGTGACGTAAGATATGCT, the PBM binding z-score is reported as 4.98. GCTCTTAGTTGAAAGGGCAACCGAATGATTCTCG gave a PBM binding z-score of 1.77. Sequence CGTCCAAGGTCAGGGTCAGTGAAAGAGACTCGAA has a PBM binding z-score of 5.11. TCATATAGCTAAAGGTGAAAGTCGAACGATATGA gave a PBM binding z-score of 2.67. AGAATGAGGTTACCAAAGATCAGGTAAACGCTTG gave a PBM binding z-score of 3.43. GCTGCTAGGTCAACTGATGGTTAGCTAAAGCTCG gave a PBM binding z-score of 3.58. For TCGAGTAGGTTACTCGGGGCATTCAGCCAACATA, the PBM binding z-score was 1.13. AGAAGGAGGGCACGCTGAGTTGATAGCAGAGTAG was tested, and the PBM binding z-score was 1.83. Work on GCATATAGGTAATACATGGTGAAAGTCCGATTGT yielded a PBM binding z-score of 0.369. Work on GCTATTAGTTGAAAAGGCAACCGAATGATTCTCG yielded a PBM binding z-score of 0.216. With CAAACTAGGTCAAGGTCAACGTCGGTTTGTGCCA the PBM binding z-score was 6.21. GCTTGTAAATCAAGGTTAAGAAAGACTAAGCTAA showed a PBM binding z-score of 1.56.
